Hits are enriched below; roughly 13% of the tested compounds scored in any of these assays.
HCV inh: blocks hepatitis C virus; Huh7.5.1 HCVcc-Cre infection, luciferase reporter, 44 h; Potency, µM (highest dose often 41.8 µM), without a hit: top-dose activity change, negative = inhibition, hits mostly inhibitors; 340,000 compounds, 3.4% hits; also: potency is read from the fitted curve at half-maximal effect
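A cell-based infection assay in which seeded cells (1,000 per well) receive test compound after 4 h, are inoculated with HCVcc-Cre at approximately 0.5 moi, and are incubated 44 h before luminescence detection.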
Pf growth 48h: inhibits P. falciparum growth in the first generation, 48 h | P. falciparum luciferase growth in erythrocytes, 48 h | Potency, µM (highest dose often 28.7 µM), for inactives: top-dose activity change, negative = inhibition, hits mostly inhibitors | AID 504832 | 310,000 compounds, 5.9% hits; also: potency is read from the fitted curve at half-maximal effect
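Growth was read as firefly luciferase luminescence after a 48 h, 37 C, 5% CO2 exposure of compounds to reporter-bearing P. falciparum cultures (0.1% parasitemia, 2% hematocrit final) in Albumax-supplemented RPMI 1640.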
Pf growth 96h: P. falciparum growth inhibition at 96 hour, primary screen for plastid delayed-death inhibitors; P. falciparum luciferase reporter growth, 96 h; Potency, µM (doses to about 28.7 µM), without a hit: at the top dose activity change, negative = inhibition, hits mostly inhibitors; 320,000 compounds, 6.9% hits; AID 504834; also: potency is read from the fitted curve at half-maximal effect
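Plates of compound plus infected erythrocytes (2% hematocrit, 0.05% parasitemia final) incubate 96 hours, 37 C, 5% CO2. Detection reagent added; reduced luminescence from the parasites' luciferase reporter flags inhibition.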
HCMV inh: blocks human cytomegalovirus replication. HFF cells, HCMV-luciferase reporter, 72 h; hits give low values. 410,000 compounds, 4.5% hits. activity change, negative = inhibition, % at 57.5 µM. AID 1259415; in the data active = activity change below about -60%; inconclusive = no clear call, values can overlap the other calls; inactive = above about -39%
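Two-dose cell screen: HFF monolayers treated with compounds and infected with luciferase-expressing HCMV at 1 PFU/cell, 72 h at 37C, then lysed for luciferase measurement.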
An asterisk follows results filed as active; u = inconclusive; x = no result shown. Unless noted, calls follow the shape of the dose curve; as a rule, active = well fitted inhibition curve with a large enough effect; inconclusive = small, poorly fitted or top-dose-only effect, or another doubt; inactive = no such curve, though single readings can be large or run the other way. % is scaled to controls: 0 for no effect and ±100 for the full control effect.

SMILES	HCV inh	Pf growth 48h	Pf growth 96h	HCMV inh
Cc1nc2ccccc2n1CC(=O)NC(C)C1CC2CCC1C2 (centres undefined)	u	u	u	-64.8*
COc1ccc(-c2cc(C(=O)N/N=C/c3ccc4c(c3)OCO4)c3ccccc3n2)c(OC)c1	u	u	u	-6.9
COc1ccc(NC(=O)CN(C)C(=O)CCCc2c[nH]c3ccccc23)cc1	u	u	10.4µM*	-9.9
COC(=O)Cc1cc(=O)[nH]c(/N=C(\N)Nc2ccc(C)cc2)n1	-2.2%	x	79.1%	-1.4
Cc1ccc(Nc2c3c(nc4nc(-c5cccs5)nn24)CCCC3)cc1F	x	x	x	27.0
CCOC(=O)c1c(C)[nH]c(C)c1S(=O)(=O)N1CCN(c2ccc(Cl)cc2)CC1	x	x	x	7.1
CCOC(=O)c1c(NC(=O)c2ccc(S(=O)(=O)N(C)CC3CCCO3)cc2)sc2c1CCN(C)C2 (centres undefined)	12.6µM*	u	u	24.8
CNC(=O)c1c(NC(=O)c2ccc(S(=O)(=O)N3CCCCC3C)cc2)sc2c1CCN(C)C2 (centres undefined)	-15.1%	u	10.4µM*	6.0
O=C1NC(Cc2ccc(O)cc2)c2nc3cc(Cl)ccc3c(=O)n2-c2cc3ccccc3cc21 (centres undefined)	x	x	x	-99.9*
Cc1cc(C)cc(NC2=NC3(CCCCC3)N=C(N)N2)c1	-19.2%	x	1.04µM*	u
COc1ccc2c(CNCc3ccco3)c(C(=O)O)n(Cc3ccc(F)cc3Cl)c2c1	x	x	x	-3.8
O=C(NC1CCCCC1)c1ccc(S(=O)(=O)NCc2cccnc2)cc1	-22.5%	-12.3%	x	-60.8*
CCc1ccc(-n2nc3ccc(NC(=O)c4ccc(C#N)cc4F)cc3n2)cc1	x	x	x	11.0
Nc1c2c(nc3ccc(Br)cc13)N(C1CCCCC1)CC2	x	u	10.4µM*	x
CCOCCCn1c(=N)c(C(=O)NC(C)c2ccccc2)cc2c(=O)n3cccc(C)c3nc21 (centres undefined)	x	x	x	-73.4*
CC(C)C[C@@H](CO)N1CCN(CC(C)C)CCC1=O	8.7%	41.3%	5.3%	-23.7
COc1ccccc1NC(=O)C(C)OC(=O)CC1CCCCC1 (centres undefined)	4.5%	13.1µM*	u	-4.4
O=C(N/N=C/c1ccccn1)c1cc(C2CC2)nc2ccccc12	-10.6%	-6.7%	u	x
COc1ccc2nc(NC(=O)c3ccco3)sc2c1	-9.0%	7.0%	-9.5%	55.7
Cc1ccc(S(=O)(=O)N(CCC(=O)NCc2ccccc2F)c2ccccc2)cc1	-10.2%	u	u	-0.2
Cc1cc(C)cc(-n2c(SC(C)C(=O)NCc3ccc4c(c3)OCO4)nc3ccccc3c2=O)c1 (centres undefined)	u	13.1µM*	0.0%	-27.4
Cc1ccccc1NC(=O)Cn1nnc(C(=O)NCCc2ccccc2)c1N	x	x	x	17.0
COc1cccc(CN2CCC(CO)(CC3CCCCO3)CC2)c1 (centres undefined)	2.8%	-19.6%	9.28µM*	28.6
COc1ccc2c(c1)CCC/C2=N\Nc1nc(C(=O)NN)cs1	-22.4%	10.4µM*	u	26.9
CS(=O)(=O)c1ccc2nc(NC(=O)CCNC(=O)c3ccc([N+](=O)[O-])cc3)sc2c1	u	u	0.738µM*	-21.2
SMILES	HCV inh	Pf growth 48h	Pf growth 96h	HCMV inh
CN1CCN(CC(O)COc2ccc(C34CC5CC(CC(C5)C3)C4)cc2)CC1 (centres undefined)	10µM*	u	u	u
CCOCCCNC(=S)NCCCNc1nc2ccc(C)cc2cc1C#N	x	-10.0%	-27.5%	-90.6*
CCOc1cccc(CN2CCN(c3cccc(C(F)(F)F)c3)CC2)c1O	-19.9%	2.33µM*	x	-13.3
CCC1CN(C(=O)Nc2ccccc2C(F)(F)F)c2ccccc2S1 (centres undefined)	x	x	x	0.0
Cc1ccc(C)c(NC(=O)Cn2c(=O)n(CC3CCCO3)c(=O)c3ccccc32)c1 (centres undefined)	x	x	x	7.8
CN1CCN(Cc2cc(COCc3ccccc3)c3cccnc3c2O)CC1	3.16µM*	2.08µM*	2.33µM*	u
Cc1c(C)n(CCc2ccccc2)c2ncnc(NCCO)c12	-25.5%	126.9%	115.6%	100.4
O=C(NCc1ccco1)c1ccc2c(c1)N(Cc1ccc(Cl)cc1)CCS2	10µM*	u	u	u
CC(=O)N1CCc2cc(NC(=O)C3(C)CCN3Cc3ccccc3OC(F)F)ccc21 (centres undefined)	x	x	x	-61.0*
CC(=O)c1c(C)[nH]c(C(=O)OCc2ccc([N+](=O)[O-])cc2)c1C	5.62µM*	12.4%	14.0%	-15.0
COC(=O)c1coc(-c2ccc(C)cc2)c1C(=O)OC	-5.6%	33.0%	119.8%	-22.3
CCS(=O)(=O)c1ncc(Cl)c(C(=O)Nc2c(C(=O)Nc3cccc(C)c3)oc3ccccc23)n1	x	x	x	19.0
CCCCC(=O)OCc1cc(=O)n2nc(C3CCCCC3)sc2n1	x	x	x	-1.9
Cc1ccc(C)c(OCC(=O)Nc2nc3ccc([N+](=O)[O-])cc3s2)c1C	11.2µM*	24.2%	35.3%	-65.5*
Cc1ccc(OCCSc2nc3ccccc3n2CC(=O)N2CCOCC2)c(C)c1	x	x	x	7.5
OCCC1CN(Cc2cccn2-c2nccs2)CCN1Cc1ccc(F)c(F)c1 (centres undefined)	-0.8%	u	13.1µM*	5.1
Cc1ccc(OCc2nc(-c3ccccn3)no2)c(Br)c1	-0.9%	13.6%	2.33µM*	0.1
COc1ccc(-c2nc(NC(C)=O)sc2-c2ccccc2)cc1	10µM*	u	u	-3.8
COC(=O)c1c(-c2ccc(Cl)cc2)noc1N1CCN(c2cccc(C(F)(F)F)c2)CC1	x	x	x	10.6
CCOP(=O)(CCP(=O)(OCC)OCC)OCC.C[CH2][Sn]([Cl])([Cl])[CH2]C	1.58µM*	x	x	-101.0*
COc1ccc(NC(=O)c2nnn(Cc3ccccc3C)c2N)c(OC)c1	x	x	x	-11.4
O=C(COc1ccc2c(c1)C(=O)CC1(CCCCC1)O2)NCc1ccccn1	2.2%	u	u	-25.4
CC(C)(C)OC(=O)N1CCC(c2c(C(=O)NCCN3CCc4ccccc4C3)cnn2-c2ccc(F)cc2)CC1	x	x	x	14.3
Cc1cc(C)c(C(=O)CSc2n[nH]c(-c3ccncc3)n2)c(C)c1	6.6%	-13.3%	-10.4%	-65.8*
CCOc1ccc(CCNC(=O)CCSCc2ccc(Cl)cc2)cc1OCC	x	x	x	-24.3
C/C(=N\Nc1ccc2nncn2n1)c1ccco1	-9.2%	48.2%	21.6%	59.9
Cc1ccc(N2CCN(C(=O)c3cn(C)c4ccc(S(=O)(=O)N(C)C)cc4c3=O)CC2C)cc1 (centres undefined)	x	x	x	-15.5
